KDM5B inhibitor: Primary screen for KDM5B Histone Demethylases FDH-coupled qHTS; Lysine-specific demethylase 5B (Homo sapiens), Q9UGL1; KDM5B demethylase, FDH-coupled NADH fluorescence (FDH is formaldehyde dehydrogenase); Potency, µM (top dose mostly 57.7 µM), usual class: inhibitors; 2.6% of 220,000 active; AID 1347165, 2019; active means well fitted inhibition curve with a large enough effect; further: 0% is about no effect; nearly all actives have a fitted effect of over 70% in size
Target sequence (Q9UGL1 whole entry, looked up): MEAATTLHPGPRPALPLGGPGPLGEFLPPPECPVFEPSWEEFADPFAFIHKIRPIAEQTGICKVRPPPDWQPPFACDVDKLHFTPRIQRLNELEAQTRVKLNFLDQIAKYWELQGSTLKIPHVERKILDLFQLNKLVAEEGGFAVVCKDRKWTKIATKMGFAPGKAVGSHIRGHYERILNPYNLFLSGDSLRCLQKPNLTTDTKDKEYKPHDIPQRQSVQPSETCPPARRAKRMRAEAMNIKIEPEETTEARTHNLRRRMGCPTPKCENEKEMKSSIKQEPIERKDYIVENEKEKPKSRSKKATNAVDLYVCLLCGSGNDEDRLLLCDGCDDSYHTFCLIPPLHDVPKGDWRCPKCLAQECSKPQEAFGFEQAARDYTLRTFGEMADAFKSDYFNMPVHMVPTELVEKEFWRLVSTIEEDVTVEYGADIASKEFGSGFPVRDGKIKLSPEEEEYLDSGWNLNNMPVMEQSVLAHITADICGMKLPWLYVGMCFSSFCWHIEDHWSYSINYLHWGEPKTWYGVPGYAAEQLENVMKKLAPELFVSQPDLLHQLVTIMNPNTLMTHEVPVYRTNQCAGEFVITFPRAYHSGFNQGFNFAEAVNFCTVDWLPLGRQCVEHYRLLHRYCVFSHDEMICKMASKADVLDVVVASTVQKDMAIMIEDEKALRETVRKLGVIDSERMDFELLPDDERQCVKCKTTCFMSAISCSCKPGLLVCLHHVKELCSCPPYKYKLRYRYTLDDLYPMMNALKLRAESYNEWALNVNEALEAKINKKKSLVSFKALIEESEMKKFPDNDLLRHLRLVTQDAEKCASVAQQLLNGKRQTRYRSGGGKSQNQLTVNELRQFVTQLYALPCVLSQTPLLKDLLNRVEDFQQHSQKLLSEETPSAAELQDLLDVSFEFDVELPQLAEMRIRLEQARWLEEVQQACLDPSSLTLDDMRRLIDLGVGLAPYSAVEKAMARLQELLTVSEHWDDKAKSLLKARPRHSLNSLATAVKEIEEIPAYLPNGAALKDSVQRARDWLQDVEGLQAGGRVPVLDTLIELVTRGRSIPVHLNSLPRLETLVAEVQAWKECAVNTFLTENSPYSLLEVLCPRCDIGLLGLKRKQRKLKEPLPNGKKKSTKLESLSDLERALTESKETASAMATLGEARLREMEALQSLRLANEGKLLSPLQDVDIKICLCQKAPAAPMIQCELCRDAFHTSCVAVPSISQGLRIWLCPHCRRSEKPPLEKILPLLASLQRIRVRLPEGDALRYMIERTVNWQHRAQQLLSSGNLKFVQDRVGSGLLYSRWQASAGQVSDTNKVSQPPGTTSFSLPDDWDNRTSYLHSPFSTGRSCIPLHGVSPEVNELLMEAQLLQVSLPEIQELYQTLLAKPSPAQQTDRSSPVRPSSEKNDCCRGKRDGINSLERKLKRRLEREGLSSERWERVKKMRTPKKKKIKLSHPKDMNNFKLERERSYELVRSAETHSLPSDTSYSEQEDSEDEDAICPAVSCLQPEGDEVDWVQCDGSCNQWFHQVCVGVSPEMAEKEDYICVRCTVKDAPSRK
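Measured: NADH fluorescence change, 30 min, RT. System: KDM5BΔAP 200 nM final, H3K4me3 peptide, α-KG, Fe(II), ascorbate, NAD⁺ plus FDH, pH 7.5 HEPES. Compounds: titrated, 10 min pre-incubation with enzyme.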
* = called active by the depositor; i = inactive. Only a selection was taken, and hits are over-represented in it overall. Potency means the concentration at half of the fitted maximal effect.

SMILES	KDM5B inhibitor
Cc1ccsc1-c1[nH]nc2ncc(-c3ccc(CO)cc3)nc12	i
Cc1cc(C(=O)NCc2ccc(F)cc2)c2c(C3CCNCC3)noc2n1	i
O=C(Nc1ccccc1)N[C@H]1C[C@H]2C(=O)NC[C@@H](CCC(=O)N3CCN(c4ccccn4)CC3)N2C1	25µM*
COc1ccc(Nc2cc(C(=O)NCC(OC)OC)c3ccccc3n2)cc1OC	i
COC(=O)C1=CN(Cc2ccc(OC)cc2)C=C(C(=O)OC)C1c1ccccc1OCc1ccccc1	i
Cc1cc(F)ccc1NC(=O)CC(C)n1cccn1 (stereo not given)	i
Cc1ccccc1CN1Cc2nc(-c3c(C)noc3C)ccc2OCC1=O	35µM*
COc1ccccc1CCn1cnc(-c2ccccc2)c1-c1cn(C)nc1C	i
CNC(=O)[C@@H](c1ccccc1F)N1CCC[C@H]1C(=O)N1CCOCC1	i
COc1ccc(C(Nc2ncc(C(F)(F)F)cc2Cl)c2nccn2C)cc1 (stereo not given)	i
COCCNC(=O)C(NC(=O)c1cccc(OC)c1)C1CCN(C(=O)COC)CC1 (stereo not given)	i
O=C(c1nnn2c1COC(c1ccccc1)C2)N1CCN(C(=O)c2cccc3[nH]ccc23)CC1 (stereo not given)	28µM*
O=C(CSc1nc2ccccc2s1)Nc1cc(C(F)(F)F)cc(C(F)(F)F)c1	i
CCCCCn1nc(C(=O)Oc2ccc(C(=O)CC)cc2)c2ccccc2c1=O	i
O=C(Nc1ccncn1)[C@@H]1C[C@@H](c2ccc(F)cc2)N(CCOc2ccccc2)C1	35µM*
CN(C(=O)c1cn(C)c2ccccc12)C1CCS(=O)(=O)C1 (stereo not given)	i
O=C(Cn1ccn2nc(-c3ccccc3)c(CO)c2c1=O)NCc1ccc2c(c1)OCO2	32µM*
Cc1noc(C)c1-c1cc2c(cc(-c3ccccc3)n2C)c(-c2ccnn2C)n1	i
C[S+](=O)([O-])N1CCn2cc(C(=O)NCc3ccc(Cl)nc3)nc2C1	i
O=C(CCNc1c(-c2cccc(F)c2)nc2cnccn12)NCc1ccccc1	25µM*
Cc1noc(-c2ccc(OC3CN(C(=O)CCCc4ccccc4)C3)cc2)n1	i
O=C(NC1CCN(CC(F)(F)F)CC1)c1ccc(F)cc1	i
O=C(O)CNC(=O)c1cc(-c2ccccn2)nc2ccccc12	i
O=C(NCc1ccoc1)c1ccc2nc(-c3ccc(F)cc3)cn2c1	25µM*
CCc1cc(NCC(c2ccc(C)o2)N2CCOCC2)n2nccc2n1 (stereo not given)	32µM*
SMILES	KDM5B inhibitor
C#CCNC(=O)CN(Cc1cccs1)C1CC1	i
O=C(c1nc(-c2cccnc2)c2cnccn12)N1CCOCC1	i
COc1ccc(Nc2cc3c(cn2)CN(C)CCN3)cc1OC	i
COc1ccc(CN2CCc3nc(C(=O)NCc4cccc(F)c4)oc3CC2)cc1OC	i
C[S+](=O)([O-])CCn1ncc2cc(OCc3cccc(-c4ccc(F)cc4)c3)ccc21	35µM*
Cc1ccc2c(Cn3nnc(-c4ccc(F)cc4)n3)cc(=O)oc2c1C	i
COCCN1CCNc2nc(CNc3ccon3)n(Cc3ccccc3)c2C1=O	i
Cc1noc2c(NCc3ccccc3)cc(-c3cccnc3)nc12	i
COc1ccc(CC(=O)Nc2nonc2-c2ccc(OC)c(OC)c2)cc1	i
Cc1ccc(Nc2nc3ccccc3nc2NS(=O)(=O)c2ccc3c(c2)OCCO3)cc1	i
CCc1ccc(C(=O)Nc2ccc(N(C)C)cc2)cc1	i
COc1ccc(C2CCCCCN2C(=O)C2CCN(S(=O)(=O)c3ccc(Cl)cc3)CC2)cc1 (stereo not given)	i
COCCn1cc(C(=O)NCCc2cccc(Cl)c2Cl)ccc1=O	i
COc1ccc(NC(=O)CSc2ccc3nnc(CCNC(=O)c4ccccc4)n3n2)cc1	i
Cc1ccccc1-c1cc(O)c2c(c1)CN(Cc1ccoc1)CCO2	i
Cc1ccc(F)cc1NC(=O)CC(C)(C(=O)O)c1ccccc1 (stereo not given)	i
COCCOc1cc(-c2noc([C@@H]3CCCN3C3CCN(C(C)=O)CC3)n2)ccn1	i
CCCCNC(=O)COC(=O)Cc1nn(C)c(=O)c2ccccc12	i
O=C(c1ccco1)N1CCCC(CCc2cccc(F)c2)C1 (stereo not given)	i
COc1ccc(CNC(=O)C(C)Oc2ccc(CC(=O)O)cc2)cc1 (stereo not given)	i
CCc1cc(CC)n(-c2nc3c(c(=O)n(CCOC)c(=O)n3C)n2C)n1	i
COc1ccc(C(=O)N2CCN(c3cc(C(F)(F)F)ncn3)CC2)cc1F	i
COc1ccc(C(=O)N2CCCC3(C2)NC(=O)N(Cc2cccc(Cl)c2)C3=O)cc1F (stereo not given)	i
Cc1cn2nc(C(=O)Nc3ccc(Cl)c(C)c3)cc2c(N2CCSCC2)n1	22µM*
COc1ccc(Oc2c(C)oc3cc(OCc4ccc(F)cc4)ccc3c2=O)cc1	i
SMILES	KDM5B inhibitor
CN(Cc1cccn1C)C(=O)c1ccc(F)cc1	i
Cc1noc(-c2ccco2)c1C(=O)NCCOc1ccccc1	i
Cc1cc(C)c2c(=O)cc(C(=O)NCC(c3cccs3)N3CCCC3)oc2c1 (stereo not given)	i
CCCCN(C)C(=O)C1CCN(C(=O)/C=C/c2c(Cl)cccc2Cl)CC1	i
COCCCNc1cc(-c2ccccc2OC)nc2c(C)noc12	i
O=C(COC(=O)c1cccs1)c1ccc(OCc2ccccc2)cc1	i
Cc1nc(C)c(C(=O)N2CCC(N3CC4CC(C3)[C@H]3CCCC(=O)N3C4)CC2)s1 (stereo not given in full)	16µM*
Cc1cc(-c2ccccc2)nc(SCc2ccc(C#N)cc2)n1	i
COc1ccc(CN2CC[C@H](c3nnc(-c4ccccc4)o3)C2)cc1	i
CCc1nn2c(=O)cc(CNc3cccc(C(C)=O)c3)nc2s1	i
CCOc1ccc(NC(=O)c2cc3n(n2)CC(c2ccc(Cl)cc2)OC3)cc1 (stereo not given)	i
COc1ccc(S(=O)(=O)N2CC[C@@H](CC(=O)O)[C@@H](CC3=NCCc4cc(OC)c(OC)cc43)C2)cc1	i
Cc1ccc2c(CN(C)Cc3cccs3)cc(=O)oc2c1C	i
CC(C)c1ccc(NC(=O)COCC(=O)N(c2ccccc2)c2ccccc2)cc1	i
COc1ccc(CCNC(=O)Cn2c(=O)nc(-c3ccccc3F)c3cc(Cl)ccc32)cc1OC	i
Cc1noc(-c2cn(C3CCCN(C(=O)c4ccc5[nH]ccc5c4)C3)nn2)n1 (stereo not given)	i
COc1ccc(-c2nn(-c3ccccc3)cc2C2=NN(S(C)(=O)=O)C(c3cccs3)C2)cc1 (stereo not given)	i
O=C(O)c1csc(-c2ccccc2)c1	i
COCc1cc(NCCSCc2ccccc2C)ncn1	i
O=C(NCc1ccc(Cl)cc1)c1ccc2ccnn2c1	35µM*
NC(=O)C1CCCN(CCNc2cc(-c3ccccc3)nc3ccnn23)C1 (stereo not given)	32µM*
Cc1ccc(C(=O)N2CCN(c3nnc4c(Cl)cccn34)CC2)cc1	i
COc1cc(-c2nc(-c3c(C)noc3C)cc3[nH]c(C)cc23)ccn1	32µM*
Cc1ccc(CNC(=O)c2cc3c(N(C)Cc4ccccc4)nc(C)cn3n2)cc1	28µM*
O=C(NCC1CCOCC1)c1ccc(C(F)(F)F)cc1	i
Cc1nn2c(c1-c1ccccc1OCc1ccccc1)N(Cc1cccnc1)CCC2	i
O=C(c1ccc(OC2CCN(C(=O)c3ccsc3)CC2)nc1)N1CCOCC1	i
